Reference: the supplement of paper PMC11732987, “Enantioselective OTUD7B fragment discovery through chemoproteomics screening and high-throughput optimisation” (Communications Chemistry, 2025)

Assays:
Experiment in all cases: log2 ratio of Biotin-Ahx-Ub-VS probe labelling (fragment/DMSO); higher = less target engagement (more negative = stronger competition), active = hit call of the paper (q ≤ 0.05, log2 ratio ≤ -1)
Settings in all cases: compound concentration: 200 uM; treatment time: 3 h
[1] = biological target: T1, USP19 (UniProt O94966)
T1 sequence (whole entry): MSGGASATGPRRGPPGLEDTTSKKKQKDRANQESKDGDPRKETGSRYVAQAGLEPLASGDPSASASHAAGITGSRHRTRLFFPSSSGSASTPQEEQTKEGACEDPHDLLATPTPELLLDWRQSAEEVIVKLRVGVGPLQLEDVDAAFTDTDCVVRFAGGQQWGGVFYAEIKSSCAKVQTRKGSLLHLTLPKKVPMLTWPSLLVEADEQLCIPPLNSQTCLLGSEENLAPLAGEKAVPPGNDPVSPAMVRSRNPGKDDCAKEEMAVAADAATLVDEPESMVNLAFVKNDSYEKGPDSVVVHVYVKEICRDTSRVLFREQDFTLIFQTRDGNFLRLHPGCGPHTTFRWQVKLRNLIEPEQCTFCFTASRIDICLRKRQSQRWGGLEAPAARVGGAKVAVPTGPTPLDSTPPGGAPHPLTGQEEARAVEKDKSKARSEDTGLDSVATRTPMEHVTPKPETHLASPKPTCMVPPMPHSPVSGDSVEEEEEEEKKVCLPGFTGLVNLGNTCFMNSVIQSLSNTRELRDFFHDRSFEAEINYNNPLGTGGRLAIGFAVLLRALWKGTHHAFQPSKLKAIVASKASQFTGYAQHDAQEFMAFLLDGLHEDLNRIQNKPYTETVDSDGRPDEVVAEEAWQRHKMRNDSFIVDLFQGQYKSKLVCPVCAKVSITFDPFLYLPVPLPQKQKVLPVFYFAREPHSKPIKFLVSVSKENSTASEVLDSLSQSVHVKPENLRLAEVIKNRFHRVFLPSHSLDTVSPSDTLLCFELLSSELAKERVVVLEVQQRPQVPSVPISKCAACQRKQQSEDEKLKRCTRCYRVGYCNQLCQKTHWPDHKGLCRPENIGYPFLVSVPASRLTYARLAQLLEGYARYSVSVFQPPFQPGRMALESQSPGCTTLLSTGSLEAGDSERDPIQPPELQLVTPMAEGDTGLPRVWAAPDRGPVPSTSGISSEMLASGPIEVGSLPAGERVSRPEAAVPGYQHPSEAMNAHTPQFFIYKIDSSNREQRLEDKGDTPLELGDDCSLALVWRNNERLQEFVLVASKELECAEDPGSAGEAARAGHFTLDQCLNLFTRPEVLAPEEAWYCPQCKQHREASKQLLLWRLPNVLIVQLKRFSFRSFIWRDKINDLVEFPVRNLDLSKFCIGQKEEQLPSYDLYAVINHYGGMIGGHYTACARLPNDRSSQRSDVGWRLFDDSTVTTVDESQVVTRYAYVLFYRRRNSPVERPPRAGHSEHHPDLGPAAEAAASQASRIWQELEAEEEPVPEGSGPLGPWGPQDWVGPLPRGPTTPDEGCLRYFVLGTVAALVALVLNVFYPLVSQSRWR
How it was run: (§1)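 The table lists average log2 ratios of fragment over vehicle, from an unpaired t-test on global-median-normalised Spectronaut label-free quantities. Proteins with ≥2 unique peptides were used. Samples were HEK293T lysate (495 µg) treated in triplicate with fragment at 200 µM or vehicle for 3 h, then with Biotin-Ahx-Ub-VS (0.5 µM final) for 1 h, with labelled DUBs NeutrAvidin-enriched and run by diaPASEF LC-MS/MS.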

[2] = biological target: T2, USP22 (UniProt Q9UPT9)
T2 sequence (whole entry): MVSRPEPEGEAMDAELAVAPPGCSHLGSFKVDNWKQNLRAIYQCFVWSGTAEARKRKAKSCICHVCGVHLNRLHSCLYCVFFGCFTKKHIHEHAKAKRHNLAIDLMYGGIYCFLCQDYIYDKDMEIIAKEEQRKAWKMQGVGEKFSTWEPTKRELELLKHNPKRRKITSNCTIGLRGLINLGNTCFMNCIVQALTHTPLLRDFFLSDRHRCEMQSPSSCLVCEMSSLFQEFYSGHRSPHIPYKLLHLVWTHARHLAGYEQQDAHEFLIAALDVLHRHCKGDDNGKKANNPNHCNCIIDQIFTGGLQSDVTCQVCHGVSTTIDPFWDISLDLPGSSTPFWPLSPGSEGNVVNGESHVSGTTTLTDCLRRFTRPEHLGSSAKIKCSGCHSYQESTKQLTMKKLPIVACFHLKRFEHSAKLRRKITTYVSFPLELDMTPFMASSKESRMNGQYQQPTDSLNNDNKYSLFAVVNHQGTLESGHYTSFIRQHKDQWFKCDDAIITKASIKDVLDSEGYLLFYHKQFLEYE
How it was run: as §1

[3] = biological target: USP24 (UniProt Q9UPU5)
Chain of USP24 (Q9UPU5 whole entry): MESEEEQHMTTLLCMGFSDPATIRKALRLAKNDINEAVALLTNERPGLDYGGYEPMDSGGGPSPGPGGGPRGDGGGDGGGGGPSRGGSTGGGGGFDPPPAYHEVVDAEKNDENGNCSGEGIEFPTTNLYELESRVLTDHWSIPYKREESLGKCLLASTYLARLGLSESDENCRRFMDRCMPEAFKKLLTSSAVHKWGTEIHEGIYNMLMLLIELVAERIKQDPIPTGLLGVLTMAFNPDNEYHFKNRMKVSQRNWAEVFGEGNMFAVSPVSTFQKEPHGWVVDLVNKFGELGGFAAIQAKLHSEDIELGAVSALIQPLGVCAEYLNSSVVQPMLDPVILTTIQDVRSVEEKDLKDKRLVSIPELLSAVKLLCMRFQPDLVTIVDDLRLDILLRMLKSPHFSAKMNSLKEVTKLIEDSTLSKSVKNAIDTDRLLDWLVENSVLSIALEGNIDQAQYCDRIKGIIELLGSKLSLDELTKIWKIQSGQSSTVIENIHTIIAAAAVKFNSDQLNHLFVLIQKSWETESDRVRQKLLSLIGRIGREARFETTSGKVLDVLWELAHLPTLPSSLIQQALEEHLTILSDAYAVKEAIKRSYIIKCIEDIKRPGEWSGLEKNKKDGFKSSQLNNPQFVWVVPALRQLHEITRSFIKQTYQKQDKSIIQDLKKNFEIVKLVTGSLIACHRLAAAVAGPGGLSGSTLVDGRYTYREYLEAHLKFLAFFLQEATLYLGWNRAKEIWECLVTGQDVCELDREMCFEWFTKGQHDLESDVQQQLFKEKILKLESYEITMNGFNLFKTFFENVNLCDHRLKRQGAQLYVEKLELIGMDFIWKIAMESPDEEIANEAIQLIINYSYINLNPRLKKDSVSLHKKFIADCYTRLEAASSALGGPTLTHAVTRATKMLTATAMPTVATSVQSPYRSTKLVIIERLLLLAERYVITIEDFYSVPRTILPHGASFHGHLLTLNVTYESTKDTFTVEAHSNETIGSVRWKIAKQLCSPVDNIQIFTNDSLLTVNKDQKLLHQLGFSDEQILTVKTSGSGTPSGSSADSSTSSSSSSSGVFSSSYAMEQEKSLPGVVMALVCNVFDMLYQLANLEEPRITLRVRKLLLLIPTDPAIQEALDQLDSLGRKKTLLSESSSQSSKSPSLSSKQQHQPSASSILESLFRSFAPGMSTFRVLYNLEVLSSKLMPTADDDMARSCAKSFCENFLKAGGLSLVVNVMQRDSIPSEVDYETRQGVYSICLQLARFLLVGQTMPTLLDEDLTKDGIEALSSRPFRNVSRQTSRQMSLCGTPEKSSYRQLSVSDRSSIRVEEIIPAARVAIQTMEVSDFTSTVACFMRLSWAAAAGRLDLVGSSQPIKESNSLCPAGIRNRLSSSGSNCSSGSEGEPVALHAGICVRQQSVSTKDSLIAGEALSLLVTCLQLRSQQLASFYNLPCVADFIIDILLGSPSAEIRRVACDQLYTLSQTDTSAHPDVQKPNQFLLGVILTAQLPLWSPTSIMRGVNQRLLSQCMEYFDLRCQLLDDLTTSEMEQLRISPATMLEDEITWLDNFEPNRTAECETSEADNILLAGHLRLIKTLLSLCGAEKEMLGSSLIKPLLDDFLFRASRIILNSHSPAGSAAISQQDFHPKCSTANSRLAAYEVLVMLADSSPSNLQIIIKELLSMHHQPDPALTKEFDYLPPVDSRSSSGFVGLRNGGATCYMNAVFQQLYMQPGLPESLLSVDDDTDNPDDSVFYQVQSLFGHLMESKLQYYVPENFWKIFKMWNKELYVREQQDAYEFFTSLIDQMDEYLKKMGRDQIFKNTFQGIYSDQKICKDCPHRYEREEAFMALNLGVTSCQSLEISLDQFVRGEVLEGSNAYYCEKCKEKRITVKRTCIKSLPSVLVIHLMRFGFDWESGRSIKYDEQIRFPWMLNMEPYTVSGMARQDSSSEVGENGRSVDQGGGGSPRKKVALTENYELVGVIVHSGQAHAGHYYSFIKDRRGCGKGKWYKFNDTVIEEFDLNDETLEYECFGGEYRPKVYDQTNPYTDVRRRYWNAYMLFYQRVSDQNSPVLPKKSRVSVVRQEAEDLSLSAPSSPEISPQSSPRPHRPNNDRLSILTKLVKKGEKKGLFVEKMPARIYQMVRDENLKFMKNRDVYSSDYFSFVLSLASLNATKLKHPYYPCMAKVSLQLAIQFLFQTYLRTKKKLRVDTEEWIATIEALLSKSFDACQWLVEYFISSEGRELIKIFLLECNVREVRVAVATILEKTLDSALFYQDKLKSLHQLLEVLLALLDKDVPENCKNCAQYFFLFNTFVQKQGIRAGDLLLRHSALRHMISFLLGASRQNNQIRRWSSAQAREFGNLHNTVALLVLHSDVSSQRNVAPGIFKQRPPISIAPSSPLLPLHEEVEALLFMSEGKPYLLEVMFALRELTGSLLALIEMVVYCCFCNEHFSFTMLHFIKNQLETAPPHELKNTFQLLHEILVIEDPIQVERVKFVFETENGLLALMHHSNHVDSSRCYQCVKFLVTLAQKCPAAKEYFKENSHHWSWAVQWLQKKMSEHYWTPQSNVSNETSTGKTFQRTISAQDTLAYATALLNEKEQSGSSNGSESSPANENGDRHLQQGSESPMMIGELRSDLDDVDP
How it was run: as §1

[4] = biological target: T3, USP25 (UniProt Q9UHP3)
T3 sequence (whole entry): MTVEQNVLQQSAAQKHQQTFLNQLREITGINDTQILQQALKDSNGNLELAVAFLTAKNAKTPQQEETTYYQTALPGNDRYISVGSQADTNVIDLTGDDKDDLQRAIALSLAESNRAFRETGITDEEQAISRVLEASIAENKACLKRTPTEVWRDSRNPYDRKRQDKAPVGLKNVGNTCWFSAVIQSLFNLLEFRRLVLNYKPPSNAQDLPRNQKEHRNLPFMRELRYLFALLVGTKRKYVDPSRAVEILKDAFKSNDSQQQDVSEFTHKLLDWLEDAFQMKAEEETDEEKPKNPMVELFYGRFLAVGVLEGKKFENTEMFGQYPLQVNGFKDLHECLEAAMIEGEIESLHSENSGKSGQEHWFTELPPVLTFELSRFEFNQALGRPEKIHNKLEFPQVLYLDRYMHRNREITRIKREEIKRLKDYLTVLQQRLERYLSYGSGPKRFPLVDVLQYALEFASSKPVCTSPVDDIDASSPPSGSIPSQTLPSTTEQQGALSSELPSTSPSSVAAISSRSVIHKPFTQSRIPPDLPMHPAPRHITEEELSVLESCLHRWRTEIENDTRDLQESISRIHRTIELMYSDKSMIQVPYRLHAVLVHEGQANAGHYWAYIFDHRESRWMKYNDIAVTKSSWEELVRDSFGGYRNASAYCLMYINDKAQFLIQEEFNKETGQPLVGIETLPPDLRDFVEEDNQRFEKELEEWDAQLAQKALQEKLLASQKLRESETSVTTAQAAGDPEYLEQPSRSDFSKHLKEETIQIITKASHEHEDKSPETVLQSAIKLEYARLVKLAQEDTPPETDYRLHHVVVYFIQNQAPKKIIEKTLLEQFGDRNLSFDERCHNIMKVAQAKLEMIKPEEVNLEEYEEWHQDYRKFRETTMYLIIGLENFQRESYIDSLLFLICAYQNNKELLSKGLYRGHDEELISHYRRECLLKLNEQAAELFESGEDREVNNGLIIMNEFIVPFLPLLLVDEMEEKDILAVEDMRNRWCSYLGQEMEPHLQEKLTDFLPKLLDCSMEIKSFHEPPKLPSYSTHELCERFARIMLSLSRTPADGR
How it was run: as §1

[5] = biological target: T4, USP28 (UniProt Q96RU2)
T4 sequence (whole entry): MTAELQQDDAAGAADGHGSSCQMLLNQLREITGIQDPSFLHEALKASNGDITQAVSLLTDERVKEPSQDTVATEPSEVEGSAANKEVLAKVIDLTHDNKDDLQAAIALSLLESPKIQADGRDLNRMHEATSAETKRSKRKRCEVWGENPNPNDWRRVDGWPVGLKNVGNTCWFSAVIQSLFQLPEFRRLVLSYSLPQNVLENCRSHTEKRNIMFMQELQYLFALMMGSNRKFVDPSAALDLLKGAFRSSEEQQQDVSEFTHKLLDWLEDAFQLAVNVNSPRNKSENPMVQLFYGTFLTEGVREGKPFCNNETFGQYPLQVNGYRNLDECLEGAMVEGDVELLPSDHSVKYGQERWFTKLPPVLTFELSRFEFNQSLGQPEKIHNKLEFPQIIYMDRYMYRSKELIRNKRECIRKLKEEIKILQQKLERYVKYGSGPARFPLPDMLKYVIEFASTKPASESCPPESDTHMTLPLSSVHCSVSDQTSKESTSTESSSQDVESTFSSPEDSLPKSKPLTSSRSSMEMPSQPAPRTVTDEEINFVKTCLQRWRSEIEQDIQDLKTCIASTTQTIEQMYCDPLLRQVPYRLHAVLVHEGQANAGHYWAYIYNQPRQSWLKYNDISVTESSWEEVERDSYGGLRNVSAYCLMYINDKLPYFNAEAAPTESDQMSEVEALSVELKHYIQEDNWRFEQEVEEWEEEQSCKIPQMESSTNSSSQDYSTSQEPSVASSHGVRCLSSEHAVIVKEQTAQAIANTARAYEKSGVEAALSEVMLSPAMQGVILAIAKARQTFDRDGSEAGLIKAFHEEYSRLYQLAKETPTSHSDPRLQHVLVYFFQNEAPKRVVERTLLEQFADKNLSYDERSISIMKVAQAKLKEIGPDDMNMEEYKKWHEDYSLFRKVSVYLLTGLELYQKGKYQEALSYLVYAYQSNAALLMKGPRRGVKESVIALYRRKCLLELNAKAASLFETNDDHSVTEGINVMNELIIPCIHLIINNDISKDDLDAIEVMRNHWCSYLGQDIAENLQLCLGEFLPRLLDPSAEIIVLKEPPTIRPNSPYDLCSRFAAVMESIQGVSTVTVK
How it was run: as §1

Measured: log2 ratio of Biotin-Ahx-Ub-VS probe labelling

Cc1ccc(-c2nnc(C)[nH]2)c(NC(=O)CCl)c1
inactive: [1] 0.0362 | [2] 0.0459 | [3] -0.204 | [4] -0.734 | [5] -0.643
